Source: the supplement of paper PMC10498489
The campaign covered roughly 2,300 compounds. About 330 (14%) showed activity.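 Rule for the calls: active = median modified Z-score above 1.96; inactive = 1.96 or below.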 A selection follows.

These compounds were tested on HepG2 Srxn1-GFP reporter cells (+30 nM CDDO-Me) (assay: Srxn1-GFP intensity median modified Z-score relative to plate median; higher = stronger NRF2 / oxidative stress reporter activation, active = hit call of the paper). Settings: 10 µM; exposure time: 24h.
Summary of the method: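 The modified Z-score of GFP intensity was computed per plate, and the median over replicates is reported. HepG2 Srxn1-GFP BAC reporter cells in three replicate plates were treated for 24 h with compound at 10 μM plus an NRF2 activator at 30 nM (≤0.1% DMSO). Per-cell cytoplasmic GFP came from confocal images, excluding those with under 100 cells, and scaling used 1.4826 × median absolute deviation.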

SMILES | Srxn1-GFP intensity median modified Z-score
CCC[C@@H]1CC(C(=O)N[C@H]([C@H]2O[C@H](SC)[C@H](O)[C@@H](O)[C@H]2O)[C@H](C)O)N(C)C1 (stereo partly drawn) [euspeclibcmpd172] | 0.221 (inactive)
CN[C@@H]1[C@@H](O[C@H]2O[C@H](CO)[C@@H](N)[C@H](O)[C@H]2O)O[C@H]2C[C@@H](N)[C@H](O[C@H]3[C@H](O)[C@@H](O)[C@H](N)C[C@@H]3N)O[C@@H]2[C@@H]1O [euspeclibcmpd2180] | -0.708 (inactive)
C=C1CC2C3=CC(C)=C4CC(=O)CC[C@]4(C)C3CC[C@]2(C)[C@@]1(OC(C)=O)C(C)=O (stereo partly drawn) [euspeclibcmpd860] | 1.04 (inactive)
COc1ccc(C=CC(=O)c2cc(O)ccc2O)cc1 [euspeclibcmpd1400] | -0.058 (inactive)
O=C(C=Cc1ccccc1)c1ccc(O)cc1O [euspeclibcmpd1990] | 2.48 (active)
C=C1C(=O)O[C@@H]2C[C@@]3(C)CCC[C@H](C)C3=C[C@H]12 [euspeclibcmpd1482] | 10.2 (active)
O=C1C[C@@H](c2ccc(O)cc2)Oc2cc(O)cc(O)c21 [euspeclibcmpd1328] | 0.815 (inactive)
NC(=O)c1ncn(C2O[C@H](CO)[C@@H](O)[C@H]2O)c1N (stereo partly drawn) [euspeclibcmpd855] | 0.445 (inactive)
CO[C@H]1/C=C/O[C@@]2(C)Oc3c(C)c(O)c4c(O)c(c5c(nc6cc(C)ccn65)c4c3C2=O)NC(=O)/C(C)=C\C=C\C(C)[C@H](O)[C@@H](C)C(O)[C@@H](C)[C@H](OC(C)=O)[C@@H]1C (stereo partly drawn) [euspeclibcmpd745] | -0.528 (inactive)
C[N+](C)(C)CCCCCC[N+](C)(C)C [euspeclibcmpd1134] | -0.198 (inactive)
N=c1[nH]c(=O)c2ncn(COCCO)c2[nH]1 [euspeclibcmpd586] | 0.00752 (inactive)
CC1(C)O[C@@H]2CC3C4CC(F)=C5CC(=O)C=CC5(C)C4C(O)CC3(C)[C@]2(C(=O)CO)O1 (stereo partly drawn) [euspeclibcmpd414] | 0.0846 (inactive)
CO[C@H]1CC(O[C@@H]2/C(C)=C/C[C@@H]3C[C@@H](C[C@]4(C=C[C@H](C)[C@@H](C5CCCCC5)O4)O3)OC(=O)C3=CC(C)[C@@H](O)[C@H]4OC/C(=C\C=C\[C@@H]2C)[C@@]34O)O[C@@H](C)C1O[C@H]1C[C@H](OC)[C@@H](O)[C@H](C)O1 (stereo partly drawn) [euspeclibcmpd131] | 8.87 (active)
CC(=O)O[C@H]1CC2CCC3C(CC[C@@]4(C)C3C[C@H]([N+]3(C)CCCCC3)[C@@H]4OC(C)=O)[C@@]2(C)C[C@@H]1N1CCCCC1 (stereo partly drawn) [euspeclibcmpd853] | -0.182 (inactive)
COC(=O)C(C)=CCC12OC(C)(C)C3CC(=CC4C(=O)c5c(OC)c6c(c(CC=C(C)C)c5OC431)OC(C)(CCC=C(C)C)C=C6)C2=O (stereo not drawn) [euspeclibcmpd2284] | 55.9 (active)
CC(CCC(=O)O)[C@H]1CCC2C3CC[C@@H]4C[C@H](O)CC[C@]4(C)C3C[C@H](O)[C@@]21C (stereo partly drawn) [euspeclibcmpd2112] | -0.195 (inactive)
COc1cccc2c(O)c3c(O)c4c(c(O)c3c(O)c12)=C(O[C@H]1C[C@H](N)[C@H](O)[C@H](C)O1)C[C@](O)(C(C)=O)C=4 [euspeclibcmpd83] | 0.648 (inactive)
CCOc1ccc(S(=O)(=O)O)c2cccnc12 [euspeclibcmpd2064] | 0.0425 (inactive)
